From PubChem BioAssay
Sampled rows, rich in hits. Any-hit rate of the full collection: about 3.1%.
PNC assembly inh: perinucleolar compartment assembly inhibition; PC3M PTB-GFP, PNC prevalence imaging, 16 h; hits give low values; 140,000 compounds, 3.1% hits; activity change (PNC), negative = inhibition, % at 10 µM;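 active = readout at or below -70, meaning at least 70% loss of cells showing the perinucleolar compartment, a nuclear body marking cancer cells; inconclusive = readout between -30 and a set limit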;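 note: plate controls were DMSO wells for no effect and camptothecin positive control wells for full effect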
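PC3M cells stably expressing PTB-GFP, 750–1000 cells/well, treated 16 h at 37 °C with compound (23 nl of library stock), in duplicate. After paraformaldehyde fixation and Hoechst stain, imaged at 20x; PNC prevalence scored by image analysis.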
ALOX12 inhib: 12-hLO (ALOX12) enzyme inhibition; Potency, µM (titrated, usually from 57.1 µM), without a hit: top-dose activity change, negative = inhibition, actives largely listed as inhibitors; P18054; purified 12-hLO, xylenol orange hydroperoxide absorbance; 150,000 compounds, 0.12% hits; note: potency is the fitted concentration of half-maximal effect; nearly all actives have a fitted effect of over 55% in size
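Hydroperoxide output read as Fe(III)-xylenol orange absorbance, 573-to-405 nm ratio, after 30 min reaction with 40 uM arachidonic acid. Enzyme: 150 nM purified human 12hLO, 15 min compound preincubation; 25 mM Hepes pH 7.0, room temperature.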
15-hLO-2 inh: blocks human 15-lipoxygenase 2 activity | 110,000 compounds, 0.56% hits | purified 15hLO-2, xylenol orange hydroperoxide absorbance | O15296 | Potency, µM (doses to about 57.1 µM), without a hit: top-dose activity change, negative = inhibition, most hits filed as inhibitors; note: potency is the fitted concentration of half-maximal effect; nearly all actives have a fitted effect of over 60% in size
Target sequence (O15296 whole entry, looked up): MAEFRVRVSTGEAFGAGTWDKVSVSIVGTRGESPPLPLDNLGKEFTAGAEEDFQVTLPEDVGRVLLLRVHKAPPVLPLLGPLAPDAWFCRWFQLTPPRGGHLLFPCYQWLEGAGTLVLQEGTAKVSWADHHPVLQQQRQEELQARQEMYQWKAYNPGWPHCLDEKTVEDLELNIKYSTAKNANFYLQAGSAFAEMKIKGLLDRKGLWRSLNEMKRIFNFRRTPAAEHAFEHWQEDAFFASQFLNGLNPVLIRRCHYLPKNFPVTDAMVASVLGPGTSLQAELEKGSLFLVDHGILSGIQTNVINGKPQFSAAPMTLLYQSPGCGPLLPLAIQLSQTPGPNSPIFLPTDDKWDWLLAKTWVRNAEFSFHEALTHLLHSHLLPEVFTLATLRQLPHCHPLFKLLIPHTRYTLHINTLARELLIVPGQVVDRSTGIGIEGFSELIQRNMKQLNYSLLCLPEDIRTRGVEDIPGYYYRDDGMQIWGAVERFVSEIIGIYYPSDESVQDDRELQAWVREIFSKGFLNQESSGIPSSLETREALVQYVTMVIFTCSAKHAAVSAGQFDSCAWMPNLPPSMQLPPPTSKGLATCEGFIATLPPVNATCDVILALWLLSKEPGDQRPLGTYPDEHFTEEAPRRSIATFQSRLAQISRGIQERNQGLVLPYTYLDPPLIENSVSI
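Purified human 15hLO-2 (50 nM final) preincubated with compounds 15 min at room temperature in 25 mM Hepes pH 7.5, 0.01% Triton X-100, then 45 uM arachidonic acid added for 90 min; hydroperoxide detected via ferrous/xylenol orange, 573/405 nm absorbance ratio.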
Numbers without * were called inactive; ? = inconclusive; nt = no result given; [ ] = remark or other dose. Unless noted, calls come from the whole dose curve; as a rule, active = well fitted curve in the direction sought with a large enough effect; inconclusive = small, poorly fitted or top-dose-only effect, or another doubt; inactive = no such curve, though single readings can be large; an effect the other way counts as inactive or inconclusive. Unless noted, % is set by controls: 0 for no effect and ±100 for the full control effect.

SMILES	PNC assembly inh	ALOX12 inhib	15-hLO-2 inh
COc1cccc(-c2nc(NCc3cccnc3)c3ccccc3n2)c1	nt	nt	53.1%
CCn1cc(/C=N\NC(=O)Cc2ccc(Cl)cc2)cn1	-99.4*	-4.0%	nt
CC1(C)CC(=O)C(C=NCCCO)=C(O)C1	-86.9*	-1.1%	0.6%
Cc1cccc(OCCCC(=O)Nc2ccc(N3CCOCC3)cc2)c1	5.7	-3.3%	10.7%
Cc1nn(-c2ccccc2)c(C)c1/C=N/N1CCN(Cc2ccccc2)CC1	nt	-1.6%	36.5%
O=c1c2ccccc2sn1-c1ccc(S(=O)(=O)N2CCCC2)cc1	-1.8	?	0.398µM*
Cc1ccc(S(=O)(=O)NC(CC(=O)NC2CCCC2)c2ccco2)cc1 (centres undefined)	1.6	-1.8%	12.7%[11.4 µM]
CC(NC(=O)Nc1ccccc1)C(c1cccs1)N1CCOCC1 (centres undefined)	-121.7*	0.1%	nt
O=C(/C=C/c1ccco1)NCC1(c2ccccc2)CCCC1	-109.2*	-3.6%	nt
Cc1ccc(-c2csc3ncnc(Oc4ccc5c(C)cc(=O)oc5c4)c23)cc1	?	-2.5%	nt
O=C(Nc1ccccc1N1CCCCC1)c1ccc(-c2ccc(Cl)cc2)o1	-81.7*	1.2%	nt
CCC1=C2CC[C@H]3C(=O)NC(=O)[C@H]3[C@H]2[C@@]2(Cc3ccccc3)C(=NCC3CC3)OC(=O)N2C1=O	nt	0.7%	2.9%
CC(NCc1ccc(-c2ccccc2)cc1)C(O)c1ccccc1 (centres undefined)	-118.2*	-12.4%	nt
O=c1[nH]c2cc3c(cc2cc1C(c1nnnn1Cc1ccccc1)N1CCCc2ccccc21)OCO3 (centres undefined)	-118.9*	0.2%	nt
CC(C)(C)NC(=O)Cn1c(-c2nonc2N)nc2ccccc21	-0.7	3.5%	-4.1%
CCCCC(=O)N(CCOC)c1nnc(-c2ccc(OC)cc2)s1	38.5	-1.2%	8.7%
Cc1cc(=O)[nH]c2cc3oc4ccccc4c3cc12	nt	0.8%[11.4 µM]	-3.0%[11.4 µM]
O=C(N/N=C/c1cccc(O)c1)c1ccc(COc2ccccc2Br)cc1	-123.8*	-13.2%	nt
COc1ccc(-c2nn(-c3ccccc3)cc2/C=N/NC(N)=S)cc1OC	-111.9*	?	nt
O=C1CC(c2ccccc2O)Oc2ccc(O)cc21 (centres undefined)	nt	-2.8%	-7.1%
O=C(c1ccccc1)N1CCN(Cc2ccccc2)CC1	-100.0*	-6.6%	nt
CSc1nc(N)c2ncn([C@H]3O[C@H](COP(=O)(O)OP(=O)(O)O)[C@@H](O)[C@@H]3O)c2n1	nt	-3.5%	18.9%
O=C(COc1ccc(-c2nnco2)cc1)N1CCN(S(=O)(=O)c2ccccc2)CC1	-81.4*	-0.7%	4.3%
COc1cc(OC)c2cc(-c3ccncc3)cnc2c1	nt	-6.1%	-0.4%
Cn1c(C(=O)NCc2cccs2)cc2oc3ccccc3c21	39.1	3.7%	-1.3%
SMILES	PNC assembly inh	ALOX12 inhib	15-hLO-2 inh
O=C(c1cc(F)c(F)cc1Cl)N1CCOCC1	19.5	2.3%	5.5%
CC1(C)O[C@@H]2C[C@H]3[C@H]4C[C@H](F)C5=CC(=O)C=C[C@@]5(C)[C@@H]4[C@H](O)C[C@]3(C)[C@]2(C(=O)CO)O1	nt	-1.7%[25.6 µM]	-3.3%[25.6 µM]
COCC(=O)N1CCC[C@@]2(CCN(Cc3ccccc3)C2)C1	nt	-1.2%	-0.4%
CCOC(=O)c1ccc(NC(=O)CN2C(=O)CSC2=O)cc1	-90.1*	2.6%	-0.2%
O=C(c1cn(-c2ccccc2)nc1-c1cccs1)N1CCN(c2ccc(F)cc2)CC1	-109.5*	-18.8%	19.3%
CN(C)[C@H]1C(=O)C(C(=O)NCN2CCCC2)=C(O)[C@]2(O)C(=O)C3=C(O)c4c(O)cccc4[C@](C)(O)[C@H]3C[C@H]12	nt	-15.7%[11.4 µM]	20.5%[11.4 µM]
COc1cc(C(=O)N/N=C/c2sc(=O)n(-c3ccccc3)c2Cl)cc(OC)c1OC	1.8	-2.2%	nt
CCCN1C/C(=C/c2ccc3c(c2)OCO3)C(=O)/C(=C/c2ccc3c(c2)OCO3)C1	-20.0	-10.7%	nt
COc1ccc2c(c1)OCC(Cc1ccc(OC)c(O)c1)C2=O (centres undefined)	nt	-0.9%	-10.0%
Cc1ccc(-n2sc3ccccc3c2=O)cc1S(=O)(=O)N1CCCCC1	?	3.16µM*	0.631µM*
CN(C)c1ncc2nc(-c3ccccc3)c(=O)n(CCc3ccccc3)c2n1	nt	nt	1.4%
CCCCc1ccc(C2C(C#N)=C(N)SC(N)=C2C#N)s1	42.0	?	12.6µM*
CN(C)S(=O)(=O)N1CCN(C(=O)N(c2ccccc2)c2ccccc2)CC1	?	0.9%	-4.2%
CSc1nc(C)c(Cl)c(C)c1C#N	?	-1.0%	14.2%
Cc1cc(-c2csc(N)n2)c(C)n1CCC(C)C	?	-14.4%	17.6%
Cc1cccc(-c2n[nH]c(=S)n2-c2ccccc2)c1[N+](=O)[O-]	-0.8	0.6%	nt
NC(=O)c1ccccc1-c1nc(-n2ccnc2)c2ccccc2n1	nt	nt	-2.0%
N#Cc1cccc(NC(=O)N2CC[C@@]3(CCCN(C(=O)c4cc(C(F)(F)F)cc(C(F)(F)F)c4)C3)C2)c1	nt	2.6%	3.5%
COc1ccccc1OCCn1cc(C#N)c2ccccc21	-118.9*	-10.9%	nt
CCOC(=O)CCCNC(=O)N1CCc2nc(COc3ccccc3)c3c(c2C1)CO[C@@H](C)C3	nt	2.1%[11.4 µM]	nt
COC(=O)c1cc(-c2ccc3ccccc3c2)[nH]c(=O)c1C#N	nt	9.0%[11.4 µM]	7.1%[11.4 µM]
CCOC(=O)c1ccc(NC(=O)Cn2cccc2)cc1	-26.7	0.7%	-28.5%
O=C(c1ccc2c(c1)OCCO2)N1CCN(Cc2ccccc2)CC1	64.9	7.1%	14.7%
Cn1c(=O)c(-c2cc(F)cc(F)c2)nc2cnc(Nc3ccccc3)nc21	nt	nt	13.9%
Cn1c(=O)c2ncn(CC(=O)NCCC3=CCCCC3)c2n(C)c1=O	-100.0*	7.0%	nt
SMILES	PNC assembly inh	ALOX12 inhib	15-hLO-2 inh
C[C@@]12CC[C@@H]3c4ccc(O)cc4C[C@H](CCCCCCCCCS(=O)CCCC(F)(F)C(F)(F)F)[C@H]3[C@@H]1CC[C@@H]2O (some centres undefined)	nt	-5.3%	1.6%
Cc1noc(C)c1-c1cc(Nc2ccccc2)ncn1	nt	nt	-1.8%
Cc1ccc(Sc2ncnc(N)c2[N+](=O)[O-])cc1	-19.0	-2.3%	nt
CC1(C)CC(=O)C(C=NCC(N)=O)=C(O)C1	4.5	-2.2%	2.2%
CCc1ccc(C2CC(=O)N3CN(c4ccccc4)CSC3=C2C#N)cc1 (centres undefined)	31.8	?	7.94µM*
CCc1cccc2c3c([nH]c12)[C@@](CC)(CC(=O)O)OCC3	nt	-0.5%[25.6 µM]	21.6%[25.6 µM]
C=C1CC[C@H](O)C/C1=C/C=C1\CCC[C@]2(C)[C@@H]([C@H](C)CCCC(C)C)CC[C@@H]12	nt	-23.0%[0.00818 µM]	7.0%[0.0915 µM]
COc1ccc(-c2cc(=O)c3ccc(F)cc3[nH]2)cc1	nt	1.3%[0.00818 µM]	11.0%[0.0915 µM]
N[C@@H](C(=O)O)c1ccc(C(=O)O)cc1	nt	3.9%	10.4%
COc1ccc(-c2nn(-c3ccccc3)cc2/C=N/n2cnnc2)cc1OC	?	-3.5%	9.4%
Cc1sc2nc(CN(C(=O)c3cccs3)C3CCCC3)[nH]c(=O)c2c1C	3.1	-6.7%	-12.1%
CCCCCCCCCC(=O)N[C@@H](CN1CCOCC1)[C@@H](O)c1ccccc1	nt	-2.9%	21.6%
Cc1cc(O)c(NC(=S)NC(=O)c2ccc(-c3ccc(Cl)cc3)o2)cc1C	9.7	?	12.6µM*
CCOCC(=O)Nc1nc2ccc(C)cc2s1	-100.0*	-4.5%	nt
CCN(C(=O)COC(=O)CNC(=O)c1ccc(C)c(C)c1)C1CCS(=O)(=O)C1 (centres undefined)	-121.5*	-5.7%	nt
